Laboratory results taken from PubChem BioAssay (NCI).
Compounds without any hit were thinned out: in the full panel of roughly 83,000, 20% have a hit.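 In brief: 96-well plates, 48 h treatment, single concentration, percent growth endpoint.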 A number with no mark means an inactive call. The source made the active and inactive calls. The calls were made as follows: active = growth percent below 10; inactive = the rest.

System: HCT-15 colon
Assay: NCI-60 one-dose screen, 48 h (100 = growth as untreated, 0 = no growth, -100 = all killed)
Settings: 10 µM unless noted

| Compound | growth [%] |
| --- | --- |
| CC1=C(C(=O)Nc2ccccc2)C(c2cccc(Cl)c2Cl)n2c(nc3ccccc32)N1 (stereo unspecified) | 35.5 |
| CCOC(=O)/C(F)=C/C1CC1C(c1ccccc1)c1ccccc1 (stereo unspecified) | 67 |
| CN(C(=O)CN1C(=O)/C(=C/c2ccco2)SC1=S)C1CCS(=O)(=O)C1 (stereo unspecified) | 87.5 |

System: HT29 colon
Assay: as above
Settings: 10 µM unless noted

| Compound | growth |
| --- | --- |
| N#Cc1c(-c2ccc(F)cc2)nc(SCc2ccc(F)cc2)nc1N1CCNCC1 | -79.1% (active) |
| N#Cc1c(-c2ccc(F)cc2)nc(SCc2ccccc2)nc1N1CCNCC1 | -70.7% (active) |
| CS(=O)(=O)c1ccc(-n2nc(C(=O)NCc3ccccc3)cc2-c2ccc(Cl)cc2)cc1 | 74% |
| Cc1cccc(C)c1Nc1nnc(-c2c[nH]c3ccccc23)o1 | 104% |
| COc1ccc(/C=C/C(=O)c2ccc(S(=O)(=O)NCCNc3nc(N(C)C)nc(N4CCOCC4)n3)cc2)cc1 | 81.1% |
| COc1ccc(NC(=O)Cn2c(/C=C/c3cccc(Br)c3)nc3ccccc3c2=O)cc1 | 51.9% |
| O=C1CCC(N2C(=O)c3cccc(NCCCCCC(=O)N4CCN(c5ccc6nc7c(nc6c5C(F)(F)F)C(=O)c5ncccc5C7=O)CC4)c3C2=O)C(=O)N1 (stereo unspecified) | -18.7% (active) |
| O=C(CSc1nnc(-c2ccc(-c3nc4ccc(Cl)cc4[nH]3)cc2)o1)Nc1ccccc1 | 41% |
| CC(C)(C)OC(=O)N1CCC2(CC1)Oc1ccccc1[C@H]1CC(c3ccc(Br)cc3)=NN12 | 96.7% |
| NS(=O)(=O)c1ccc(N2N=C(c3ccc(NC(=O)Nc4ccccc4)cc3)CC2c2ccc(Br)cc2)cc1 (stereo unspecified) | -57% (active) |
| CC1=C(C(=O)OCc2ccccc2)C(c2ccc(N(C)C)cc2)n2c(nc3ccccc32)N1 (stereo unspecified) | 100% |
| Cc1ccc(O)cc1Nc1nc(SCCN2CCOCC2)nc2c1cnn2CC(Cl)c1ccc(Br)cc1 (stereo unspecified) | -30.2% (active) |
| C/C(=N/O)c1ccc(NC(=O)CSc2nnc(-c3ccc(-c4nc5ccc(Cl)cc5[nH]4)cc3)o2)cc1 | 31.4% |
| CCCCNc1ccc2c3c(cccc13)C(=O)N(NCC(O)COc1ccc3c(C)cc(=O)oc3c1)C2=O (stereo unspecified) | 100% |
| COc1ccc2[nH]c(=O)cc(-n3ncc(C(=O)/C=C/c4cc(OC)c(OC)c(OC)c4)c3C)c2c1 | -27.4% (active) |
| COc1ccc(-c2cc(-c3cc(OC)c(OC)c(OC)c3)[nH]c(=O)c2C#N)cc1 | 103% |
| COc1ccc2[nH]c(O)c(N=Nc3nc(-c4ccc(Br)cc4)cs3)c2c1 | 12.8% |
| COc1ccc2[nH]cc(-c3cc(N)n4nc(-c5c[nH]c6ccccc56)cc4n3)c2c1 | -63.8% (active) |
| Nc1cc(-c2c[nH]c3ccc(F)cc23)nc2cc(-c3c[nH]c4ccccc34)nn12 | -42.8% (active) |

| Compound | growth |
| --- | --- |
| COC(=O)c1cccc(Oc2ccc(NC(=O)Nc3cc(C(F)(F)F)ccc3F)cc2)c1 | 62.9% |
| N#C/C(=C1/C(=O)Nc2ccccc21)c1nnc(NC(=O)c2ccc(-n3c(=O)[nH]c4ccccc4c3=O)cc2)s1 | 26.9% |
| Cc1ccc(N=Nc2c(N)nn3c(-c4cc5cc(Br)ccc5oc4=O)ccnc23)cc1 | 65% |
| Cc1ccc(C2CC(c3ccc(NC(=O)Nc4ccccc4)cc3)=NN2c2ccc(S(C)(=O)=O)cc2)cc1 (stereo unspecified) | -55.7% (active) |
| O=C(NN1C(=O)/C(=C/C=C/c2ccc([N+](=O)[O-])o2)SC1=S)c1ccc(O)cc1 | -67.7% (active) |
| COc1cc(CNC(=O)C[C@H](C)CCC=C(C)C)ccc1OCc1cn(-c2ccccc2F)nn1 | 97.4% |
| OC(c1ccccc1)(c1ccccc1)C1CCN(c2ccc3nnc(Cl)n3n2)CC1 | 26.8% |
| Cc1nc2sccn2c1-c1nnc(SCC(C)C)o1 | 79.9% |
| N#Cc1ccc(C(=O)CSc2nc3c(c(Nc4ccc(S(N)(=O)=O)cc4)n2)CCC3)cc1 | 55.8% |
| Cc1cccc(/C=C/c2ccc(NC(=S)NCCCCN(C)C)cc2)c1 | -64.2% (active) |
| O=C(N/N=C/c1ccoc1)c1[nH]c2ccc(Br)cc2c1-c1ccccc1 | -50.2% (active) |
| O=C(CSc1nc2sc3c(c2c(=O)n1-c1ccc(Cl)cc1)CCCC3)NNC(=O)c1ccc(F)cc1 | 107% |
| C=CCSc1nnc(-c2ccc(-c3nc4ccc(Cl)cc4[nH]3)cc2)o1 | 32.1% |
| O=C(N/N=C/c1ccc(Cl)cc1)c1ccc(OCc2nc3ccc(Cl)cc3[nH]2)cc1 | -55.7% (active) |
| Cc1cccc(NCC(=O)N2CCN(c3ncnc4c3cnn4-c3ccccc3)CC2)c1 | 83.5% |
| CN(C)c1nc(NCCNS(=O)(=O)c2ccc(C(=O)/C=C/c3ccc(Cl)cc3)cc2)nc(N2CCOCC2)n1 | -80.6% (active) |
| CC1=C(C(=O)Nc2ccccc2)C(c2cccc(Cl)c2Cl)n2c(nc3ccccc32)N1 (stereo unspecified) | 22.1% |
| CCOC(=O)/C(F)=C/C1CC1C(c1ccccc1)c1ccccc1 (stereo unspecified) | 80.6% |
| CN(C(=O)CN1C(=O)/C(=C/c2ccco2)SC1=S)C1CCS(=O)(=O)C1 (stereo unspecified) | 99.5% |
